PubChem BioAssay AID2642 (Johns Hopkins Ion Channel Center, 2010)
The whole screen tested about 310,000 compounds, of which about 3,900 (1.3%) were called active.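 Rule for the calls: active = compounds whose thallium flux B-score, printed positive for inhibition, exceeds three library SD while starting fluorescence stays within three; inactive = the rest.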 The sample as a whole holds a higher share of actives than the screen did.

Target: Potassium voltage-gated channel subfamily KQT member 1 (Homo sapiens) (UniProt P51787)
Assay: KCNQ1 potassium current blockers – cell-based, thallium flux, high-throughput, primary screen (AID 2642);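 note: channel opened by potassium depolarization with thallium stimulus after 20 min compound exposure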
Details: CHO-K1 KCNQ1, FluxOR thallium flux fluorescence, at 10 µM; hits give high values

Potassium voltage-gated channel subfamily KQT member 1 (Homo sapiens), sequence (P51787 whole entry, looked up): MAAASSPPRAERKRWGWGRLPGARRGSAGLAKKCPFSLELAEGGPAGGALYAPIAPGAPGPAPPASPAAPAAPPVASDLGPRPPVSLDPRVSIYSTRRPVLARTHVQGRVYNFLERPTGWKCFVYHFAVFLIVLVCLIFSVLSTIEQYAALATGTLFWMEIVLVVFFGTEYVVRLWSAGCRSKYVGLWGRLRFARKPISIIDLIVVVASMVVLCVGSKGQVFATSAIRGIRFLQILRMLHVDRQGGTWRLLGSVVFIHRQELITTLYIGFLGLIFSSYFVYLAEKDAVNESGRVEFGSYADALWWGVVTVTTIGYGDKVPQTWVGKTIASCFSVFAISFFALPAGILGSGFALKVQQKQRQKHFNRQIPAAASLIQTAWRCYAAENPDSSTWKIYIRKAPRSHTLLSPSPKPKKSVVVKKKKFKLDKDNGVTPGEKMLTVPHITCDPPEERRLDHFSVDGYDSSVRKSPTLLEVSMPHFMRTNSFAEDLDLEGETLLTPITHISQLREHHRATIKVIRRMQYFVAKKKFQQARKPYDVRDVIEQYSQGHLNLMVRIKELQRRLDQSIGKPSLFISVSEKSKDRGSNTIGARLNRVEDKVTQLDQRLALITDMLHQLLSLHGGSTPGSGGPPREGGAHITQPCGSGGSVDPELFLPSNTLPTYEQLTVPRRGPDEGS

B-score, active:
CNC(=O)c1ccsc1NC(=O)c1ccc(S(=O)(=O)N2CCc3ccccc32)cc1 7
S=C(NCC1CCCO1)N1CCN(c2ccc(Cl)c(Cl)c2)CC1 (stereo not given) 7
CCOC(=O)c1c(NC(=O)C(C)Sc2c[nH]c3ccccc23)sc2c1CCC2 (stereo not given) 12
Cc1cccc(CSc2ccc(-c3cccs3)nn2)c1 7
Cc1nc(C(=O)Nc2ccc(Cl)cc2)sc1C1(C)CC(c2ccccc2)=NO1 (stereo not given) 6
O=C(Nn1c(SCc2ccc([N+](=O)[O-])cc2)nc2ccccc2c1=O)c1ccc(F)cc1 9
Oc1c(Br)cccc1/C=N/Nc1c(F)c(F)c(F)c(F)c1F 7
CCOC(=O)C(C)Sc1nc2ccccc2c(=O)n1CC1CCCCC1 (stereo not given) 7
CCc1ccc(-c2cc(C(=O)NCc3ccco3)c3ccccc3n2)s1 6
COC(=O)C[n+]1cccc2ccccc21 8
O=C(Nc1nnc(S(=O)(=O)N2CCCCCC2)s1)c1cccc(Br)c1 7
COc1ccc(/C=C2/SC(=O)N(CCCCCC(=O)Nc3ccccc3C(=O)O)C2=S)cc1 6
CS(=O)(=O)N(CC(=O)Nc1ccc(Cl)c(Cl)c1)C1CCCCC1 7
CN(C)Cc1ccccc1C1(O)c2ccccc2CSc2ccccc21 (stereo not given) 7
Cc1ccc2nc(C)c3c(c2c1)N(c1ccccc1)CC3 7
CCSc1nsc(NC(=O)Nc2cccc(C(C)=O)c2)n1 10
Cc1ccc(N2CCN(S(=O)(=O)c3ccc(F)cc3)CC2)c(C)c1 7
O=C(c1ccncc1)N1CCN(S(=O)(=O)c2cc(C(F)(F)F)cc(C(F)(F)F)c2)CC1 6
Cn1nc(C(F)(F)F)cc1-c1ccc(/C=C(\C#N)C(=O)c2cccc(C(F)(F)F)c2)s1 8
CCc1ccc(-c2nn(-c3ccccc3)cc2CSC(=N)N)cc1 14
CC1CCC2(CC1)NC(=O)N(CC(=O)c1cccn1C)C2=O (stereo not given) 7
COc1ccc(C(=O)N2CCc3cc(OC)c(OC)cc3C2c2cccc([N+](=O)[O-])c2)cc1 (stereo not given) 7
S=C(Nc1cccc(Cl)c1)Nc1ccc2c(c1)OCCO2 8

B-score, inactive:
Cc1cccc(N2CCN(C(=O)c3cc4c(=O)[nH]c5ccccc5c4n3C)CC2)c1C
Cc1nc(C(=O)NCc2ccccc2)sc1C1(C)CC(c2cccnc2)=NO1 (stereo not given)
CCC(=O)OCc1c(C(F)(F)F)nn(C)c1Oc1cccc(C(F)(F)F)c1
O=C(O)c1ccc2c(=O)n3c(nc2c1)/C(=C/c1ccc(Cl)c([N+](=O)[O-])c1)CC3
COc1ccc(CCNc2cc(N3CCN(C(=O)c4ccccc4OC)CC3)ccc2[N+](=O)[O-])cc1OC
Cn1nc(C(F)(F)F)cc1C(=O)O
Cc1noc(C)c1CSCC(=O)N(CCC(C)C)c1c(N)n(Cc2ccccc2)c(=O)[nH]c1=O
COc1ccc(NC(C)=O)cc1NC(=O)CN1CCN(C2c3ccccc3-c3ccccc32)CC1
N#Cc1c(Cl)nc(-c2cccnc2)nc1-c1ccccc1
CC(=O)Nc1ccc(S(=O)(=O)Nc2ccc(-c3ccc4nnc(C)n4n3)cc2)cc1
CCOc1ccc(N/C(N)=N/c2nc(C)c(C)c(=O)[nH]2)cc1
Cc1cc(Br)ccc1NC(=O)c1sc2ncn(CC(=O)N3CCN(c4ccccn4)CC3)c(=O)c2c1C
O=C(N/N=C/c1cc([N+](=O)[O-])ccc1O)/C(=C\c1cccs1)NC(=O)c1ccccc1
CCCCN(C)CCCNC(=O)c1cc(-c2cccs2)nc2ccccc12
COc1cccc(C(=O)Nc2nnc(S(=O)(=O)N(C)c3ccccc3)s2)c1
Cc1ccc(-c2noc(CSc3nnc(-c4ccccc4)n3C)n2)cc1
CC(C)C(=O)Nc1ccc2c(c1)oc1ccccc12
Clc1ccc(C2[C@H]3CN(CC4CCCCC4)[C@H](c4ccccc4)C34CC2(c2cccnc2)C4)cn1 (stereo not given in full)
CC1(C)CC(=O)C=C(N2CCCC2)C1
Cc1ccc(OCCCCN2CCCCC2)c(Br)c1
Cc1ccc(Cl)cc1NC(=O)COC(=O)CC(C)(C)C
CCOc1ccc(CN2CCCN(C)CC2)cc1
Cc1c(CN2CC[C@@H](N3CCN(c4ccccn4)CC3)[C@H](O)C2)[nH]c2ccc(F)cc12
COc1ccccc1N1CCN(C(=O)c2cc3c(-c4ccc(Cl)cc4)nn(C)c3s2)CC1
CCNS(=O)(=O)c1ccc(NC(=O)Nc2cccc(C(F)(F)F)c2)cc1
CCOC(=O)c1cc(C)sc1NC(=O)C1CCC1
COc1ccc(Cl)cc1NC(=O)NCC1CCN(Cc2ccccc2F)CC1
S=C(NCc1ccc(Cl)cc1)NC1CCCCC1
Cc1nnc(-c2ccc(Oc3ccc(C)c(C)c3)c([N+](=O)[O-])c2)o1
COc1ccc(OC)c(C(=O)NC(CC(N)=O)c2ccc(N3CCC(N4CCCCC4)CC3)c([N+](=O)[O-])c2)c1 (stereo not given)
COCCN1Cc2cccc(C(=O)Nc3ccccc3OC)c2C1=O
Cc1ccc(C(=O)NCCN2CCOCC2)cc1C
COc1cc(OC)c(S(=O)(=O)Nc2ccccc2C(=O)O)cc1S(=O)(=O)Nc1ccccc1C(=O)O
COc1ccc(CNc2ccc3c(c2)CCC3)cc1OC
CC1=NN(C(C)C)C(=O)C1
CN1CCN(C(CNS(=O)(=O)c2cccs2)c2cccnc2)CC1 (stereo not given)
O=C(c1c(F)cccc1Cl)N1CCN(c2ccccn2)CC1
Cc1cc(Cl)ccc1NC(=S)NCCCN1CCCC1=O
O=C(Nc1ccccc1)Nc1ccccc1C(=O)NCc1ccco1
CCOC(=O)c1sc(=S)n2c1[nH]c(=O)c1ccc(C(=O)OC)cc12
CC1CN(C(=S)Nc2ccc(Br)cc2Cl)CC(C)O1 (stereo not given)
COc1c(N2CCN(C(=S)Nc3ccccc3F)C(C)C2)c(F)cc2c(=O)c(C(=O)O)cn(C3CC3)c12 (stereo not given)
CC(C(=O)Nc1ccc(O)c(C(=O)O)c1)N1C(=O)/C(=C/c2cccs2)SC1=S (stereo not given)
CC1Cc2ccccc2N1S(=O)(=O)c1c(N)n(C)c(=O)n(C)c1=O (stereo not given)
COc1cc(C(=O)Nc2oc(-c3ccccc3)c(-c3ccccc3)c2C#N)cc(OC)c1OC
O=C(Cn1nnc2ccccc2c1=O)Nc1cc(C(F)(F)F)ccc1N1CCOCC1
CCOC(=O)/C(C#N)=C/c1ccc(N2CCN(Cc3ccccc3)CC2)cc1
Cc1nc2c(C(=O)NCc3cccs3)cnn2c(C)c1Cc1ccc(F)cc1
Cc1ccc(NC(=O)CC(=O)Nc2ccc(C)cc2)cc1
COc1cnc(-c2ccccn2)nc1Oc1ccc(C(C)(C)C)cc1
COc1ccccc1N1N=C(c2cccs2)CC1c1ccccc1 (stereo not given)
O=C(CN1CCN(c2ccccn2)CC1)Nc1ccc(Br)cc1
CCN(CC(=O)Nc1c(F)cccc1F)C(=O)c1ccc(Sc2nncn2C)c([N+](=O)[O-])c1
CCc1nnc(NC(=O)CCCSc2nc3ccccc3[nH]2)s1
COc1ccc(N2CCN(C(=O)/C(C#N)=C/c3ccccc3)CC2)cc1
O=C(O)CCCCCCCCCC[n+]1ccccc1
NS(=O)(=O)c1ccc(CCNC(=S)Nc2ccc(S(N)(=O)=O)cc2)cc1
Cc1cc(-c2csc(N)n2)c(C)n1Cc1ccccc1
COc1ccc(NC(=O)C2=CC(c3ccc(OC)c(OC)c3)=NS(=O)(=O)N2C)cc1
Cc1ccccc1NC(=O)c1cc(S(=O)(=O)Nc2cccc(C(=O)O)c2)ccc1Cl
CC(C(=O)NC1CCCC1)N(c1ccc(Oc2ccccc2)cc1)S(C)(=O)=O (stereo not given)
S=C(NCCc1ccccc1)NCC1CCCO1 (stereo not given)
CC(C)[C@H](NC(=O)N1CCn2c1nc1ccccc12)C(=O)NCCc1ccccc1
Cc1cccc(NC(=O)c2cccnc2Cl)n1
CCOc1ccc(NC(=O)COc2ccc(C(=O)N3CCC(C(N)=O)CC3)cc2OC)cc1
COC(=O)c1ccc(NC(=O)c2ccccc2NS(=O)(=O)c2ccccc2)cc1
O=[N+]([O-])/C(N=Nc1ccccc1)=N\Nc1ccccc1
CCOCc1nnc(NC(=O)CCC2CCCCC2)s1
COc1ccc(C2C(C#N)=C(/N=C/N3CCOCC3)OC3=C2C(=O)CC(C)(C)C3)cc1OC (stereo not given)
CCN(C(=O)COc1ccc(C(=O)c2ccccc2)cc1)c1ccccc1
COc1ccc(OC)c(S(=O)(=O)NCCC(C)C)c1
Cc1ccc(-c2noc(CN3CCN(Cc4ccccc4)CC3)n2)cc1
CC(Oc1ccc(F)cc1)C(=O)Nc1cc(S(=O)(=O)N2CCOCC2)ccc1N1CCN(C)CC1 (stereo not given)
COc1cccc2c1OCC(C(=O)NCc1ccc(Cl)cc1Cl)=C2
O=C(CN1C(=O)NC2(CCCCCC2)C1=O)NC1CC1
CC(C)(C)NC(=O)CN(Cc1cccs1)C(=O)CNS(=O)(=O)c1ccccc1
CCOC(=O)C1CCN(Cc2nnc(-c3cccc(Br)c3)o2)CC1
CCc1nc2nc(C)c(NS(=O)(=O)c3ccc4c(c3)CCCC4)c(=O)n2[nH]1
O=C(Nc1cccc(F)c1)NC1CCCCCCC1
Cc1nc(N2CCC(C)CC2)c2c(C)c(C(=O)Nc3cc(F)ccc3C)sc2n1
Cc1cc(=O)n2nc(N3CCCC(C(=O)NCc4ccc(Cl)cc4)C3)sc2n1 (stereo not given)
Cc1nc(N2CCOCC2)c2c(C)c(C(=O)Nc3ccc(C(F)(F)F)cc3)sc2n1
